Experimental data: ChEMBL document CHEMBL3988442, “University of Dundee, Small-Polar-MMV Screening Library” (2021)
The campaign covered roughly 48,000 compounds. About 13,000 (27%) showed an effect of 50% or more. The list shows a part of the results.

test system: Wolbachia pipientis; assay: Anti-Wolbachia Cell-Based Screen; format: functional; set-up: scale not given: in the data most compounds retested in dose-response had high values; conditions: 5 µM

SMILES	Percent Effect [%]
O=C(NC1(c2cccc(F)c2)CCOCC1)c1cc[nH]n1	-5.45
CN(C)CCn1c2c(ccc1=O)CC(NC(=O)NC1CCCC1)CC2.O=C(O)C(F)(F)F (stereo unspecified)	92.43
CS(=O)(=O)NCC1CCCN(C(=O)COc2ccc(F)cc2)C1 (stereo unspecified)	-1.733
COC(=O)C1CN(Cc2ccn(-c3ccc(F)cc3)n2)CCO1 (stereo unspecified)	-3.694
c1ccc(CN2C[C@H]3CC[C@@H]2CN(Cc2nnc(C4CC4)o2)C3)cc1	2.015
Cc1cccc(CN2CCC3(CC2)NC(=O)C[C@H]3c2cnn(C)c2)n1.O=C(O)C(F)(F)F	84.49
COCCn1nc(C(=O)N2CCCC2c2cccc(F)c2)ccc1=O (stereo unspecified)	1.762
Cc1ccc(N2CC[C@H]3CO[C@H](CN(C)Cc4ccco4)[C@H]3C2)nn1.O=C(O)C(F)(F)F.O=C(O)C(F)(F)F	95.46
CS(=O)(=O)N1CCCCC12CCCN(Cc1nccs1)C2.O=C(O)C(F)(F)F (stereo unspecified)	-3.648
CC(NC(=O)OC(C)(C)C)c1nnc(S(=O)(=O)Cc2ccccc2Cl)o1 (stereo unspecified)	135.1
CS(=O)(=O)N1CCN(C(=O)CN2CCCc3c(F)cc(F)cc32)CC1	12.08
Cc1nc(N2CCCC2)nc2c1CN(C(=O)c1ccco1)CC2	4.912
CN(C)c1ccc(CNC2=NCCCN2)cc1.I	13.13
CC(C)C(=O)NCCNC(=O)C(C)OCC(F)(F)F (stereo unspecified)	2.033
CCc1cc(N2CCC(NCCc3ccccc3F)CC2)nc(C)n1	82.1
CN1CCN(CCCN(C)S(=O)(=O)CC2CCCCC2)CC1	-9.559
CN(C)C(=O)COC[C@]12COC[C@H]1CN(Cc1ccco1)C2.O=C(O)C(F)(F)F	94.75
CCn1c(C2CCCN(C(=O)c3ccc[nH]3)C2)nn(CCN(C)C)c1=O (stereo unspecified)	-8.209
Cc1ccc(F)c2c1CCCN2CC(=O)NC1CCS(=O)(=O)C1 (stereo unspecified)	90.32
OCC1CCCN1c1cc(NCc2cccs2)ncn1 (stereo unspecified)	94.03
CC(C)Nc1ncnc2c1CCN(Cc1nccn1C)CC2.O=C(O)C(F)(F)F.O=C(O)C(F)(F)F	-25.56
CN(Cc1ccsc1)C(=O)CN1CCCC(Cn2cncn2)C1 (stereo unspecified)	109.8

SMILES	Percent Effect [%]
CC(C)NC(=O)N1CCc2onc(C(=O)NCCN(C)C)c2C1.O=C(O)C(F)(F)F	-1.789
COc1ccc(CNc2c(C)nn(C(C)C)c2C)cc1OC.Cl	8.952
COc1cc(N2CCC3(CC2)OCC(=O)NC3C)ncn1 (stereo unspecified)	115.6
O=C(C1CCCCC1)N1CCN(Cc2nc(-c3ccco3)no2)CC1	98.36
CCn1ncc2c1CN(C(=O)Cc1ccccn1)CC2COC.O=C(O)C(F)(F)F.O=C(O)C(F)(F)F (stereo unspecified)	-10.79
CC1CCCCN1S(=O)(=O)NCc1cccnc1OC1CCCC1 (stereo unspecified)	2.179
CN1CCN(C(CNC(=O)CCn2cccn2)c2cccs2)CC1 (stereo unspecified)	11.34
Cc1ncsc1C(=O)NCc1cccs1	-3.425
Fc1ccc2[nH]c(C3CCCN3CCCn3cccn3)nc2c1 (stereo unspecified)	-31.47
CNc1oc(-c2ccc(S(=O)(=O)N(C)C)o2)nc1C#N	100.4
O=C([C@H]1CCCO1)N1CCc2ncnc(C3CC3)c2CC1	109.2
Cc1nc2c(c(N3CCC(O)(CN4CCCC4)CC3)n1)CCN(C)CC2	-16.37
CCN(C)CC1CCN(c2ncc(Br)cn2)C1 (stereo unspecified)	-2.721
FC(F)(F)CCc1ccnc(N2CCN(CCc3ccncc3)CC2)n1	-22.6
COc1ccccc1N1CCN(C(=O)CSC(C)C)C(C)C1 (stereo unspecified)	-5.211
c1ccc2sc(CN3CCOC(Cn4cncn4)C3)nc2c1 (stereo unspecified)	-2.125
O=C(O)C(F)(F)F.O=C(O)C(F)(F)F.c1cncc(COCC2CC[C@H]3[C@H](CCN3CC3CCOCC3)O2)c1 (stereo partly specified)	-3.08
c1ccc(C2CCCN2C2CCSCC2)nc1 (stereo unspecified)	-12.25
CN1C(=O)CCC12CCN(c1ccc(C#N)cn1)CC2.O=C(O)C(F)(F)F	114
C1CC(c2noc(C3CC3)n2)CN(Cc2noc(C3CC3)n2)C1 (stereo unspecified)	0.1706
CN(C)CCO[C@H]1CN(C(=O)c2ccc3c(c2)OCO3)[C@@H]2COC[C@H]12	-7.678
O=C(CC1CC1)N1Cc2nccn2CC(COc2cccnc2)C1 (stereo unspecified)	106

SMILES	Percent Effect [%]
Cc1nc2c(c(=O)n1C)CCN(Cc1cc3ccccc3[nH]1)CC2	-25.51
COCCN1C[C@@H]2CN(Cc3cccc(F)c3)CCC[C@]2(C(=O)O)C1.O=C(O)C(F)(F)F.O=C(O)C(F)(F)F	4.566
Fc1ccc(CNC2CCN(CCc3ccncc3)CC2)cc1F	-3.888
O=C(NCc1cc(Cl)ccn1)NCc1ccco1	-0.04027
CC(C(=O)Nc1ccc(N2CCCC2)nc1)n1ccnc1 (stereo unspecified)	-0.9927
CO[C@H]1C(=O)N(C)C2(CCNCC2)[C@@H]1C(=O)Nc1ccccc1	91.16
O=C(C1CCCCO1)N1CCc2ncnc(NCc3ccon3)c2CC1 (stereo unspecified)	-8.792
NC(=O)C(NC(=O)c1ccc(NC2CC2)nc1)c1ccccc1 (stereo unspecified)	15.13
CC(=O)NCC(=O)N1Cc2nccn2CC(COc2cccnc2)C1.O=C(O)C(F)(F)F (stereo unspecified)	111.9
CC(C)CN1CCCC(c2nc(O)c3cc(F)ccc3n2)C1 (stereo unspecified)	102.2
O=C(O)C(F)(F)F.O=C(O)C(F)(F)F.O=C(c1cccnc1)N1CC[C@H](OCC2CC2)[C@@H]1Cc1cccnc1	-13.6
CN1CCC(N(Cc2ccco2)S(=O)(=O)c2ccc(Cl)cc2)CC1	18.55
NC(=O)NC(=O)CCSCc1coc(-c2ccc(F)cc2)n1	75.11
Cc1cccc2c1OCCC2NCc1c(C)nn(C)c1N(C)C (stereo unspecified)	-23.23
CS(=O)(=O)c1ccc(OCCNCc2cccc(O)c2)cc1	-6.003
CCN(Cc1ccccc1)C(=O)CN1CCCCC1Cn1cncn1 (stereo unspecified)	-8.051
O=C(NCC1Cn2nnc(-c3ccsc3)c2CO1)N1CCCC1 (stereo unspecified)	-5.299
CN1CCCN(C(=O)c2cccc(S(=O)(=O)NCC3(C)COC3)c2)CC1	-12.18
Cc1ccccc1C(=O)NC[C@@H]1CCN(C(=O)c2cscn2)C[C@H]1O	3.097
Cc1nn(C(C)C)c(C)c1S(=O)(=O)Nc1ccc(C(=O)O)c(Cl)c1	2.82
CCN1CCN(c2ccc(F)cc2C(C)NCc2nc(C)no2)CC1 (stereo unspecified)	5.378
CCN1CC(NC(=O)Nc2nc(C)n(C(C)C)n2)CC1=O (stereo unspecified)	-13.6

SMILES	Percent Effect [%]
CCc1[nH]c2c(CNc3cncc(C(=O)N(C)C)n3)cc(F)cc2c1C	-5.745
Cc1ccc(C(=O)NCCCN2CCOCC2)c(Cl)c1	-7.154
O=C(O)c1cc(-c2ccncc2)cc(S(=O)(=O)N2CCSCC2)c1	-4.815
C=Cn1ncc(CN2C[C@@H]3CCCN3C[C@H]2Cc2ccccc2)c1C	116.6
COc1ccc(-c2cn3c(n2)CO[C@@H](CNCc2nccn2C)C3)cc1	1.884
CN(C)c1ccc(-c2cc(C(=O)O)cc(S(=O)(=O)NC3CC3)c2)cc1	-6.079
CS(=O)(=O)N1C[C@@H]2CC[C@H](C1)N(C/C=C/c1ccc(F)cc1)C2	-3.791
O=C(C1CCOCC1)N1CCC2(CC1)CC(Oc1ccccc1)CO2 (stereo unspecified)	2.022
O=C(c1c[nH]c(=O)[nH]1)N1CCCC2(CCC(=O)N(C3CCCC3)C2)C1 (stereo unspecified)	5.666
Cc1cccc(C)c1CN1C(=O)CC2(CCSC2)C1=O (stereo unspecified)	-6.047
COc1ccc(N2CCN(C(=O)CCn3nccc3C)CC2(C)C)cc1	-0.9656
O=C(NCc1nnc2n1CCC2)NCC1(c2cccc(F)c2)CC1	112.3
Cc1cc(C(=O)NCC2CCC3(CC2)OCCO3)[nH]n1	-25.64
COc1ncccc1C(=O)N1CC(c2nc(-c3ccco3)no2)C1	8.085
CC(C)(C)n1nnnc1CN(Cc1ccccc1)Cc1ccc(Cl)cc1	282.7
COc1ccc2nc(CNC(=O)c3cc(C(C)C)no3)[nH]c2c1	-7.08
Cc1nc(C)n(CC2CCCCN2CC(=O)Nc2cccnc2)n1 (stereo unspecified)	-1.265
CNc1cc(C2CCCN2C(=O)c2ccc3oc(=O)n(C)c3c2)ccn1 (stereo unspecified)	-0.2257
Cc1ccc2nc(C(=O)N(C)[C@@H]3CC[C@@H](N4CCCC4)[C@@H]3O)cn2c1	129
Cc1ccc(NS(=O)(=O)c2cnn(-c3ccccc3)c2)c(C(=O)O)c1	131.3
Cc1cc(C)c(N(CC(O)CNCc2ccco2)S(C)(=O)=O)c(C)c1.O=C(O)c1ccccc1 (stereo unspecified)	101.1
COCCOCCNS(=O)(=O)C1CS(=O)(=O)c2ccccc21 (stereo unspecified)	2.377

SMILES	Percent Effect [%]
CC1CS(=O)(=O)CCN1Cc1ccccc1OCC(F)(F)F (stereo unspecified)	-0.5987
COc1ccc(OC)c(C(=O)Nc2cccnc2-n2cncn2)c1	13.43
Cc1cc(F)ccc1N1CCCC(NC(=O)CCCn2ccnc2)C1 (stereo unspecified)	114.8
CC(C)c1cc(N2CCC(CCC(=O)NC3CC3)CC2)n2nccc2n1	7.052
CN1CCCN(C(=O)NCc2csc(Br)c2)CC1	-2.09
C=C(C)COc1cccc(C(=O)N(CC)Cc2nccn2C)c1	0.123
CC(C1CCN(Cc2cnn(C)c2C2CC2)CC1)N(C)C (stereo unspecified)	-2.941
COCC(=O)N1CCC(C(=O)Nc2ccc(C(C)=O)cc2)CC1	-27.44
C[S+]([O-])CCNCc1ccc(OCc2cscn2)cc1 (stereo unspecified)	1.801
CN1C[C@@H](n2cnc(-c3ccccc3)c2-c2c[nH]cn2)C[C@H]1C(=O)O	-2.319
CCNC(=O)CN1CCCN(C(=O)C2CCCc3[nH]ncc32)CC1 (stereo unspecified)	2.738
CNC(=O)C1Cn2ccnc2C2(CCN(CCF)CC2)O1 (stereo unspecified)	3.54
COc1c(NS(=O)(=O)c2ccc(F)c(C)c2)c(C)nn1C	6.685
CN1CCOC(CNCc2nc(-c3ccco3)no2)C1 (stereo unspecified)	-7.293
Cc1nc(C)c(C(=O)N(C)Cc2cnn(C)c2)s1	-4.031
O=C(O)C(F)(F)F.c1ccc(CN2Cc3[nH]nc(COCC4CC4)c3C2)nc1	-4.447
CC(C)(C)CC(=O)NCCn1nc(C2CCNC2)c2cccnc21.Cl (stereo unspecified)	117.2
CC(C)N1CCC(C(=O)N(C)CC(=O)c2ccc(O)cc2)CC1	-30.04
